Assays:
Assay type in all cases: functional
[1] = biological target: Solute carrier family 2, facilitated glucose transporter member 1 (Homo sapiens) (UniProt P11166); test: ST_JUDE_LEISH: Cytotoxicity at 2uM final concentration against transgenic Leishmania Mexicana promastigotes LmGLUT1 that are glucose transport deficient and complemented with the human glucose transporter GLUT1. Activity is measured by DNA content using SYBR green in vitro
[2] = biological target: Hexose transporter 1 (Plasmodium falciparum) (UniProt O97467); test: ST_JUDE_LEISH: Cytotoxicity at 2uM final concentration against transgenic Leishmania Mexicana promastigotes LmPfHT that are glucose transport deficient and complemented with the Plasmodium falciparum hexose transporter. Activity is measured by DNA content using SYBR green in vitro
[3] = biological target: Glucose transporter (Leishmania mexicana) (UniProt O61059); test: ST_JUDE_LEISH: Cytotoxicity at 2uM final concentration against transgenic Leishmania Mexicana promastigotes LmGT2 that are glucose transport deficient and complemented with the L. Mexicana glucose transporter 2. Activity is measured by DNA content using SYBR green in vitro

Chain of Solute carrier family 2, facilitated glucose transporter member 1 (Homo sapiens) (P11166 whole entry): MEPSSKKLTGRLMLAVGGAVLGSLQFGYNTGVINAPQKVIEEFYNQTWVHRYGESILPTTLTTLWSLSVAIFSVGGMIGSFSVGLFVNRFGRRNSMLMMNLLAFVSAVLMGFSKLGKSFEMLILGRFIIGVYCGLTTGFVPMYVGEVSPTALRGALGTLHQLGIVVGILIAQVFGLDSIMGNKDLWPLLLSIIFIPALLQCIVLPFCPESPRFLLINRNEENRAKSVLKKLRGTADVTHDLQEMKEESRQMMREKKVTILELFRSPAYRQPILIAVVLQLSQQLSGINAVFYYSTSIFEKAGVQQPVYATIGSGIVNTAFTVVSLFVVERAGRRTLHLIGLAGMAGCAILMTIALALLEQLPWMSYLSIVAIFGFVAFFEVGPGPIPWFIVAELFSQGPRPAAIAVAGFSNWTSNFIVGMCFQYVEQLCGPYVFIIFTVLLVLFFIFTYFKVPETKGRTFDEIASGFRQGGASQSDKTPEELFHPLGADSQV

| Structure (SMILES) | inhibition [1] | inhibition [2] | inhibition [3] |
| --- | --- | --- | --- |
| CCOc1ccc(-c2nonc2NC(=O)c2ccc(OC(C)C)cc2)cc1OCC | 2.72% | 1.95% | 3.68% |
| CCNc1cc(C(=O)N[C@@H](Cc2ccccc2)[C@H](O)CNCc2cc(OC)cc(OC)c2)cc(N2CCCS2(=O)=O)c1 | 1.6% | 2.17% | -0.47% |
| COc1ccc(Cl)cc1NC(=O)Nc1ccc2c(c1)CCN(C1CCC1)CC2 | 2.26% | 0.44% | 1.36% |
| CC(=O)Nc1nc(C)c(-c2csc(Nc3ccc(Cl)cc3)n2)s1 | -0.76% | -1.35% | -2.23% |
| CC(C)COc1ccc(Cl)cc1Cc1ccc(-c2nc3ccc(F)cc3[nH]2)o1 | 1.83% | 0.95% | -0.47% |
| CC1CCCC(Nc2noc(-c3sccc3Br)n2)C1 (configuration not stated) | -0.93% | 0.6% | -2.55% |
| Cc1cccc2nc(-c3ccc(-c4cccc(NC(=O)Cc5c[nH]cn5)c4)cc3)[nH]c12 | 1.52% | 3.26% | -1.21% |
| CCC(CC)OC(=O)C(C)c1cccc(C(=O)c2ccccc2)c1 (configuration not stated) | 2.22% | -0.21% | 1.64% |
| COc1cc2nc(N3CCC(CNC(=O)c4ccc(-c5ccc(C(=O)N(C)C)cc5OCCO)cc4)CC3)nc(N)c2cc1OC | -1.09% | 2.24% | 1.27% |
| CCCN(CCC)c1nn2c(=O)c(C(=O)N3CCN(Cc4ccccc4)CC3)cnc2s1 | 1.4% | 1.87% | 2.14% |
| Fc1ccc2[nH]ccc(=NN=Cc3ccccc3Cl)c2c1 | -0.64% | 0.73% | 1.87% |
| CS(=O)(=O)CCNCc1cccc(-c2ccc3c(Nc4ccc(Oc5ccccc5)cc4)ccnc3c2)c1 | 0.35% | -0.06% | 1.33% |
| Cc1nn(C)cc1C(C)Nc1nncc(-c2ccc(C(F)(F)F)cc2)n1 (configuration not stated) | 2.34% | 2.27% | 3.38% |
| CN(C)CCn1c(=N)n(CC(O)c2ccc(Cl)c(Cl)c2)c2ccccc21 (configuration not stated) | 6.31% | 4.53% | 5.49% |
| CCNC(C)(C)CN(Cc1ccc(-c2ccc(C(F)(F)F)cc2)cc1)C(=O)Cn1c(CCc2cccc(F)c2F)nc(=O)c2ccccc21 | 3.91% | 3.3% | 2.34% |
| Cc1nc2ccccc2n1C1CC2CCC(C1)N2CCCC1(c2ccccc2)CCN(C(=O)OCc2ccccc2)CC1 (configuration not stated) | 3.25% | 0.85% | 2.57% |
| N#Cc1cccc(C(=O)Nc2ccc(-c3nc4ccccc4[nH]3)cc2)c1 | 0.28% | -0.34% | -0.95% |
| Cc1c(Cl)cccc1S(=O)(=O)N1CCCCC(c2ccc(C(F)(F)F)cc2)=N1 | 0.39% | 3.08% | -0.52% |
| COc1ccc(-c2cc(C(=O)N3CCc4ccccc43)c3ccccc3n2)cc1OC | -0.76% | 1.24% | -0.93% |
| O=C(/C=C/c1ccc(-c2nc3ccc(Cl)cc3[nH]2)cc1)NCc1cccc(F)c1 | 4.5% | 4.66% | 4.07% |
| CC(C)CNc1nc(N)nc2ccc3c(ccn3CC(C)C)c12 | 1.7% | -0.47% | -0.02% |
| COc1ccc(NS(=O)(=O)c2cc(NC(=O)Cn3ccccc3=O)ccc2N2CCCCC2)cc1 | 2.57% | 3.46% | -7.28% |
| N#Cc1ccc(NC(=O)Nc2ccc3c(c2)CCN(C2CCC2)CC3)cc1 | 5.18% | 4.41% | 3.26% |
| COc1ccccc1CN1CCC(NC(=O)c2ccc(-c3cccc(C(F)(F)F)c3)s2)CC1 | 3.7% | 4.38% | -4.28% |
| COc1ccc(Cl)cc1C(=O)Nc1ccc(-c2nc3ccccc3[nH]2)cc1 | 4.93% | 3.29% | 1.35% |

| Structure (SMILES) | inhibition [1] | inhibition [2] | inhibition [3] |
| --- | --- | --- | --- |
| CN(CCN)Cc1cccc(-c2cccc(-c3nc4cc(C(F)(F)F)ccc4[nH]3)c2)c1 | 2.68% | 2.47% | 3.72% |
| Cc1cc(N/N=C/c2ccccc2[N+](=O)[O-])c2ccc(F)cc2n1 | 2.1% | 4.11% | 1.62% |
| Cc1ccc(O)cc1Nc1ccnc2ccc(-c3cccc(CN(C)C)c3)cc12 | 0.24% | -2.77% | 0.73% |
| CC(C)(C)c1ccc(CN2CCCCC(NC(=O)c3cc(-c4cccc(F)c4)cs3)C2)cc1 (configuration not stated) | -2.41% | -3.63% | -0.11% |
| NCC1CCCN1Cc1ccc(-c2ccc(-c3nc4ccccc4[nH]3)s2)cc1 (configuration not stated) | -0.41% | -0.71% | -0.41% |
| CN1CCN(CCCN(Cc2ccc(-c3ccc(CNC4CCCC4)cc3)cc2)C(=O)CCC2CCCC2)CC1 | 76.5% | 79.8% | 5.69% |
| O=C(Nc1ccc(-c2cccc(-c3nc4cc(C(F)(F)F)ccc4[nH]3)c2)cc1)c1ccc(=O)[nH]n1 | 3.7% | 2.75% | 2.97% |
| O=C(Nc1nc(-c2ccccn2)cs1)c1ccccc1COc1ccccc1 | -2.49% | 1.21% | -1.57% |
| Nc1nccc2ccc(OC3CCCCC3)cc12 | 0.26% | 1.26% | 1.91% |
| OC(CNCc1ccco1)Cn1c2ccc(Br)cc2c2cc(Br)ccc21 (configuration not stated) | 5.15% | 3.41% | 2.56% |
| COc1ccc2c(=NN=Cc3ccc(F)cc3)cc(C)[nH]c2c1 | 12.2% | 11% | 11.6% |
| COc1cccc(C(=O)Nc2ccc(Nc3nc(C)cc(N(C)C)n3)cc2)c1OC | 2.81% | 4.32% | 1% |
| O=[N+]([O-])c1cc(C(c2ccc(O)c([N+](=O)[O-])c2)C(Cl)(Cl)Cl)ccc1O | 9.43% | 9.85% | 7.92% |
| COc1ccc2nc(NC(N)=NC(=O)Nc3ccccc3)nc(C)c2c1 | 2.55% | 2.15% | 0.15% |
| OC(c1cccc2ccccc12)C1CN(CCc2ccccc2)CCC1(O)c1ccccc1 (configuration not stated) | 9.92% | 11.8% | 3.51% |
| CN(C)CCN1CCN(Cc2ccc(-c3cccc(-c4nc5ccccc5[nH]4)c3)cc2)CC1 | -2.11% | -0.12% | -0.98% |
| CS(=O)(=O)NCCCNCc1cccc(-c2cccc(-c3nc4cc(F)ccc4[nH]3)c2)c1 | 1.53% | 1.37% | -0.27% |
| CCc1c(CCNC/C=C/C=C/CNCCc2ccc(OC)c(OC)c2CC)ccc(OC)c1OC | 3.5% | 0.39% | 1.71% |
| C=C(NC(=O)c1cc(C)cc(C)c1)C(=O)OC | 0.48% | -0.44% | 0.67% |
| COc1cc(NC(=O)N2CCc3ccc(OCCN(C(C)C)C(C)C)cc32)cc(C(F)(F)F)c1 | 1.98% | 1.73% | 2.06% |
| COc1ccc2nc(-c3cccc(C)n3)nc(Nc3ccncc3)c2c1 | 11.6% | 1.8% | 2.21% |
| CCCN(CC)CCOC(=O)c1ccccc1 | 8.35% | 7.44% | 9.33% |
| O=C(NC1CC1)c1cnc(N2CCC(c3ccccc3)CC2)c(Cl)c1 | 2.86% | 6.43% | 3.1% |
| O=C1CCCN1CCCNCc1cccc(-c2cccc(-c3nc4cc(C(F)(F)F)ccc4[nH]3)c2)c1 | 4.47% | 3.94% | 4.37% |
| Cc1ccccc1C1CCN(C2CCC(NC(=O)c3ccc(-c4ccccn4)s3)CC2)CC1 (configuration not stated) | -4.15% | -2.96% | -1.37% |

| Structure (SMILES) | inhibition [1] | inhibition [2] | inhibition [3] |
| --- | --- | --- | --- |
| O=C(/C=C/c1ccc(Cl)c(Cl)c1)N1CCC(NCc2ccc3[nH]ccc3c2)CC1 | 4.05% | 4.06% | 0.76% |
| Nc1cc(/C=C/c2ccc([N+](=O)[O-])s2)nc2ccccc12 | 16.4% | 16.5% | 8.5% |
| CCCCN(C)CC#Cc1ccc2[nH]c(C)c(Cl)c(=O)c2c1 | 3.48% | 3.22% | 2.37% |
| Fc1ccc(-c2cncc(Nc3ccncc3)n2)cc1 | 6.02% | 7.91% | 8.39% |
| CCS(=O)(=O)Nc1ccc2c(c1)/C(=C(/Nc1ccc(CN3CCCCC3)cc1)c1ccccc1)C(=O)N2 | 83.1% | 89.4% | 82% |
| CCCCNCc1ccc(-c2nc(CN(Cc3ccc(Cl)c(Cl)c3)C(=O)CN(C)C)cs2)cc1 | 50.3% | 52.9% | 8.23% |
| O=C(Nc1ccc2nc3n(c(=O)c2c1)CCCCC3)C(=O)N1CCC(Cc2ccccc2)CC1 | -0.67% | 0.77% | -0.44% |
| Cc1ccc(N2C(=O)C3C(C2=O)C2(c4ccccc4)C(=O)C3(c3ccccc3)C(c3ccccc3)=C2c2ccccc2)cc1 (configuration not stated) | 0.73% | 0.67% | -1.83% |
| COc1ccc(CCn2c(=N)c(C(=O)NCc3cccnc3)cc3c(=O)n4ccccc4nc32)cc1 | 11.7% | 10.9% | 7.6% |
| COc1cccc(Nc2nc(NCCO)c3ccccc3n2)c1 | 14.8% | 15% | 5.17% |
| NC(=O)c1sc(-n2cnc3ccc(C(=O)NCCN4CCOCC4)cc32)cc1OCc1ccccc1C(F)(F)F | 0.72% | -0.6% | -0.32% |
| Cc1ccc(NC(C)C(=O)Nc2ccccc2)cc1S(=O)(=O)N1CCCCCC1 (configuration not stated) | 10.6% | 9.81% | 9.12% |
| CC(C)(C)c1nn(-c2ccc(Cl)cc2)c2[nH]c(=O)c(CNC3CCCC3)cc12 | 7.6% | 6.85% | 8.31% |
| CC(C)CCCC(C)(C)NC[C@@H](O)[C@H](Cc1ccccc1)NC(=O)c1cc(NC(C)C)cc(N2CCCCS2(=O)=O)c1F | 7.51% | 5.83% | 7.87% |
| Cc1cccc2nc(-c3cccc(-c4ccc(NC(=O)CN5CCN(C)CC5)cc4)c3)[nH]c12 | 2.17% | 3.31% | 0.62% |
| N=C(N)c1ccc(NN=Cc2ccc(Oc3ccc(C(=N)N)cc3)cc2)cc1 | 3.43% | 3.55% | 0.79% |
| CCN(Cc1cccc2ccccc12)c1ccc2nc(N)nc(N)c2c1 | 97.2% | 99% | 84% |
| CCCC(CNCc1ccc(Cl)c(C(F)(F)F)c1)CNc1nc2cnccc2[nH]1 (configuration not stated) | 13.5% | 11.9% | 8.76% |
| CN(C)CCCN1C(=O)c2[nH]nc(-c3ccc(Cl)cc3O)c2C1c1ccc(Cl)cc1 (configuration not stated) | 0.82% | 0.66% | 1.69% |
| Cc1cc(NC(=O)Nc2cccc(C#N)c2)c2ccccc2n1 | 4.37% | 4.11% | 3.04% |
| O=C(Nc1cccc(-c2ccc(CN3CCCC3)cc2)c1)c1ccc(F)cc1 | -0.73% | 0.3% | 0.64% |
| N=c1n(Cc2ccc(Cl)cc2)c2ccccc2n1CC(O)c1ccc(Cl)c(Cl)c1 (configuration not stated) | 0.04% | 1.87% | -1.55% |
| COCCNCC(O)Cn1c2ccc(Cl)cc2c2cc(Cl)ccc21 (configuration not stated) | -1.12% | -1.7% | -0.53% |
| CCN(CC)c1ccc(C=CC(=O)NCCN2CCC(N(C)C3CCCCC3C)CC2)cc1 (configuration not stated) | -2.14% | -0.93% | -0.02% |
